# Bioassay records: PubChem BioAssay, University of Kansas High Throughput Screening Laboratory
# Pf apPOL block: Pf-apPOL inhibitors, biochemical, fluorescence. Recombinant Pf-apPOL, molecular beacon fluorescence, 1.5 h. inhibition, % at 10 µM. 210,000 compounds, 0.25% hits. AID 1794808, 2022
# mHTT CaM bind: mutant huntingtin-calmodulin interaction inhibitors – biochemical, AlphaScreen, primary screen; P42858; AlphaScreen His-mHTT/GST-CaM binding, luminescence; inhibition, % at 15 µM; 190,000 compounds, 3.6% hits;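 further: 0% = both proteins with DMSO and 100% = one protein alone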
# Target sequence (P42858 whole entry, looked up, stated change not applied): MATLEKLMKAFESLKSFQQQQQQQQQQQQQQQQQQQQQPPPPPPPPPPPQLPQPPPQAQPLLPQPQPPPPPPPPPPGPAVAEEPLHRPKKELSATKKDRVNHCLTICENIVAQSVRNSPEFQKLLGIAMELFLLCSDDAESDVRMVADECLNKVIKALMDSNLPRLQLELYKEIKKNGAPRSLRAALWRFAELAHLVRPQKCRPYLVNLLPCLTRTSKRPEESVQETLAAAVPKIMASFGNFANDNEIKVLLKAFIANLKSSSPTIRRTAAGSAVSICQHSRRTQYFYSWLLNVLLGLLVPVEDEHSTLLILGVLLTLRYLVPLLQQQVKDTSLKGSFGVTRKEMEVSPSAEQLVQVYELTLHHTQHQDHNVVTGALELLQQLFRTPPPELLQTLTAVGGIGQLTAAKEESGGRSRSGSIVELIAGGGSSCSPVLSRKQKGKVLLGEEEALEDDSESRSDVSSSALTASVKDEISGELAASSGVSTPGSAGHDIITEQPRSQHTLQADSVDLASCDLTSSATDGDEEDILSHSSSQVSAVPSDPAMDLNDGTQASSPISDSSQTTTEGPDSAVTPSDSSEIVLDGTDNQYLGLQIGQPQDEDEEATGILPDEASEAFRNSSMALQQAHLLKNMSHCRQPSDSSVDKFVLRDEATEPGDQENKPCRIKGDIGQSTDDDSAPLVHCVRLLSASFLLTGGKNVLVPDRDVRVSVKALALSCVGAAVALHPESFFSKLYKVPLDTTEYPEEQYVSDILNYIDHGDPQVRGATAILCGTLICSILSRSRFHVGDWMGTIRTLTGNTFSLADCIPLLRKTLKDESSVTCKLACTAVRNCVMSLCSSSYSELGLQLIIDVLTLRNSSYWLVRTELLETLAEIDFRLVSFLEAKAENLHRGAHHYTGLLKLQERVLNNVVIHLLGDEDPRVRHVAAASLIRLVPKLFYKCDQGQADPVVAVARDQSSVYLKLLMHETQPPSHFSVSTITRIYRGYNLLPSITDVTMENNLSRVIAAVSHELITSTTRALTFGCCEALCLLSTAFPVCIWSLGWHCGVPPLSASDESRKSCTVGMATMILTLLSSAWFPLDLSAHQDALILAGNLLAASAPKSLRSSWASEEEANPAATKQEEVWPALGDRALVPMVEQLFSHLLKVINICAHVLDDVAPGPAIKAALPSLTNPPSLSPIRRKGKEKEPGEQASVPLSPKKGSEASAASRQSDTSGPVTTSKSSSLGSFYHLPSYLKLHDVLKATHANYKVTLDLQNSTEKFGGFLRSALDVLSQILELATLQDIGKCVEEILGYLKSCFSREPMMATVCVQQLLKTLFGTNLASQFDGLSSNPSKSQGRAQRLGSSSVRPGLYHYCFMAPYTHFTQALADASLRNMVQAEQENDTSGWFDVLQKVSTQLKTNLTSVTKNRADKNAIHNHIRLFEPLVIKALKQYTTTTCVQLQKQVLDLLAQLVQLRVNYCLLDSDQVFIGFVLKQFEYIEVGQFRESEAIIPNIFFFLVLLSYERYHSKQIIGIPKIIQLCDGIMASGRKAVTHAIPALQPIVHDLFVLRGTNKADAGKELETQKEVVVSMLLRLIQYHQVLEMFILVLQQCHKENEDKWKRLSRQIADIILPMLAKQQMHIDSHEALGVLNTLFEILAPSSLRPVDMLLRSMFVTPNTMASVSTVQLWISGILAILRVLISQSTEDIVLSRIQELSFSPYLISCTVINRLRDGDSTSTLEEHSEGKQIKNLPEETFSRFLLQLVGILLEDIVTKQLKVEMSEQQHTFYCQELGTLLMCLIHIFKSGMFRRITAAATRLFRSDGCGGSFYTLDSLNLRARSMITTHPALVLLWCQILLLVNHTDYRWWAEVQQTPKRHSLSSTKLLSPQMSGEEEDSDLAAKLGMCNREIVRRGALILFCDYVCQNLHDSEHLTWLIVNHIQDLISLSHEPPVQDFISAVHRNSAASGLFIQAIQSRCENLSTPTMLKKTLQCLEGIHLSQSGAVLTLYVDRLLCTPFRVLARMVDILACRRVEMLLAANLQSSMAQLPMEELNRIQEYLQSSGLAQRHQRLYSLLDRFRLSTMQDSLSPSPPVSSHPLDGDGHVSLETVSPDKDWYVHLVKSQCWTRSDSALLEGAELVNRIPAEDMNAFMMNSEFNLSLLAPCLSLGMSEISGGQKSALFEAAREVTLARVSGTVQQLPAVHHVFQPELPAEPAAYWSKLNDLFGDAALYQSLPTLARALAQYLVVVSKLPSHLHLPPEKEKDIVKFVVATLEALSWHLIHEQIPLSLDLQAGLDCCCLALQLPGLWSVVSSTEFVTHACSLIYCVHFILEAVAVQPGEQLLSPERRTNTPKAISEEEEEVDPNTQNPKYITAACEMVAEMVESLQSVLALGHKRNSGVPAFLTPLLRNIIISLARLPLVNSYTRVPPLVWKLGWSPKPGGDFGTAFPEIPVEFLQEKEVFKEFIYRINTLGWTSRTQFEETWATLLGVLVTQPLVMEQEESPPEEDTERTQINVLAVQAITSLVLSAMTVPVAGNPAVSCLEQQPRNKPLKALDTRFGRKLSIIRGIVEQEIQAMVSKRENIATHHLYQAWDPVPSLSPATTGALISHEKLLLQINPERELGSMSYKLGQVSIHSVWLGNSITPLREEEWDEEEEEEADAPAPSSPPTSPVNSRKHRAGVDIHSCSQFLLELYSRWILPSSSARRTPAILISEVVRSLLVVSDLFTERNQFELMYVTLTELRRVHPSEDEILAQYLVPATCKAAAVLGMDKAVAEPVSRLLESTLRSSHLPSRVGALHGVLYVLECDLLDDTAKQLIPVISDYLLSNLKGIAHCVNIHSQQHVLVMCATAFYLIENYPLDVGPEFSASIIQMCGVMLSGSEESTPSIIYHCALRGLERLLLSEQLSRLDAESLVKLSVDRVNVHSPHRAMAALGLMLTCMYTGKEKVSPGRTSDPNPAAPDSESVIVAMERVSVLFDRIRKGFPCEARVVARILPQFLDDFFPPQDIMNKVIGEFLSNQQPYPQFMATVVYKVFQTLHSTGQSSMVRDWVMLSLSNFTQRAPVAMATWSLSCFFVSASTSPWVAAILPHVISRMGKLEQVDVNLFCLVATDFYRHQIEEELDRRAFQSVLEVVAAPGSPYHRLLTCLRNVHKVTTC
# * = called active by the depositor; . = not tested or not shown. Shown are actives, neighbours in structure and some others; about 3.5% of the full set was active somewhere. No stated cut-off is given here; in the data, active means inhibition above about 50%; inactive means the rest.
SMILES,Pf apPOL block,mHTT CaM bind
CCOCCCNC(=O)c1nc(-c2cccc(F)c2)n2c1CCCCC2,-2.0,20.3
COc1ccc(N2COc3ccc(OC)cc3C2)cc1,-2.0,53.0*
COc1cccc(CNC(=O)C2(c3ccc(NS(C)(=O)=O)cc3)CCCCC2)c1,-3.2,-2.0
Cc1ccc2[nH]cc(CCN3CC(C(=O)Nc4ccc(C)c(Cl)c4)CC3=O)c2c1 (stereo unspecified),-0.8,85.8*
O=C1OC(c2ccc(Cl)c([N+](=O)[O-])c2)=N/C1=C\c1cc(Br)ccc1F,-3.5,13.0
CC1=NN(c2cccc(Br)c2)C(=O)/C1=C/c1ccc(N(C)C)cc1,-5.2,24.0
CSc1ccc2nc(NC(=O)c3ccc4ncsc4c3)sc2c1,2.6,29.1
CCOc1ccccc1C(=O)NCc1cc(-c2ccco2)on1,-6.9,-14.3
Cn1c(Cl)cnc1C1CC(c2cc(Cl)ccc2O)=NN1 (stereo unspecified),3.0,67.0*
O=C(CN1CCC2(CC1)N=C(c1cccc(Cl)c1)C(=O)N2)Nc1ccc(Cl)cc1,2.6,88.3*
CCOc1ccc(N2CCn3c2nn(CC(=O)c2ccc(OC)cc2)c(=O)c3=O)cc1,0.6,8.1
CCOc1ccc(C(=O)N2CC(=O)Nc3ccc(C)cc3C2c2ccc(F)cc2)cc1OCC (stereo unspecified),-0.1,65.0*
CC1(C)CC(=O)C(C=NC(CC(=O)O)C(=O)O)=C(O)C1 (stereo unspecified),-6.9,-2.0
CC(C)CCn1c(N2CCCC(C(=O)N3CCCC3)C2)nc2ccccc21 (stereo unspecified),-5.8,54.7*
O=C(COc1ccc(F)cc1)N1CCC2(CC1)NC(=O)N(Cc1ccccc1Cl)C2=O,-6.5,4.9
CCc1cc2c(=O)c(-c3ccc(F)cc3)c(C)oc2c(CN(C)C)c1O,-7.3,3.9
OCCCNc1nc(-c2ccccc2Cl)c2cc(Br)ccc2n1,-3.9,51.0*
COc1cccc(NC(=O)c2cc3c(n2C)CCN(Cc2ccc(F)cc2)C3)c1,-5.6,25.9
Cc1ccc(C(=O)N2CCC(CCNS(=O)(=O)c3ccccc3)CC2)cc1,-3.2,36.6
O=C(CN1C(=O)/C(=C/c2cccc(Cl)c2)Sc2ccccc21)NCCN1CCCCCC1,-0.8,54.0*
CCCOc1ccccc1/C=C1/SC(=N)NC1=O,2.8,6.0
Cc1ccnc(N2CCCC(C(=O)N3CC=C(c4ccccc4)CC3)C2)n1 (stereo unspecified),-4.8,68.1*
COc1ccc(-n2nc3c(c2NC(C)=O)CSC3)cc1,-3.2,20.0
CCc1ccc(OCCNC(=O)OC)cc1,3.0,-6.9
COc1cccc(-c2noc(C3CCCN3C(=O)C3CCC3)n2)c1 (stereo unspecified),-4.4,-0.5
SMILES,Pf apPOL block,mHTT CaM bind
CC(C)c1c(C(=O)NC2CC2)cnn1-c1ccccc1Cl,-2.3,-1.1
CCCCCc1cc(=O)oc2c(C(CCN3CCCCC3)c3ccc(OC)cc3)c(OC)cc(OC)c12 (stereo unspecified),-19.1,100.1*
Nc1ccc(Cl)c2c1C(=O)c1ccccc1C2=O,3.3,59.0*
CCCNc1cc(N2CCC(CCC(=O)NCc3ccc(F)cc3)CC2)ncn1,-2.3,0.8
COc1ccc(NC(=O)Cn2c(-c3ccccc3F)nc3ccccc3c2=O)cc1OC,-0.6,1.0
Cc1ccc(C2CC(c3cccs3)=NN2C(=O)CN(C)C(=O)C2CCC2)cc1 (stereo unspecified),-2.0,50.8*
O=C1CC(C(=O)N2CCc3ccccc3C2)CN1CCc1c[nH]c2ccc(F)cc12 (stereo unspecified),2.1,46.0
COc1ccc(-c2nnc(SCC(=O)N3CCN(C)CC3)nc2-c2ccc(OC)cc2)cc1,54.1*,29.0
N#CC1=C(SCC(=O)Nc2ccccc2)NC(=O)C(C#N)C12CCCC2 (stereo unspecified),-4.1,-2.7
NC(=O)c1cc2cc(Br)ccc2oc1=Nc1ccc(Br)cc1,1.0,6.0
CCOc1ccc(/C=C2\NC(=O)N(Cc3ccccc3F)C2=O)cc1OC,-1.8,-4.0
Cc1cc(-c2nnc(NC(=O)c3ccc(S(=O)(=O)N(C)C)cc3)o2)c(C)o1,-49.7,58.0*
CCCN1CCN(c2ncc3c(n2)CCN(Cc2cccc(Br)c2)C3)CC1,-5.8,45.2
CC(=O)NC(=O)c1cc2cc(Br)ccc2oc1=Nc1ccccc1C,-6.7,6.0
O=C(CCCOc1ccc(Cl)cc1Cl)N1CCN(c2ccc(F)cc2)CC1,9.4,76.5*
CCCC1(CO)CCCN1C(=O)c1ccc2[nH]ccc2c1 (stereo unspecified),-4.6,-1.2
CCC(Oc1ccccc1)C(=O)N1CCN(c2cccc(C)c2C)CC1 (stereo unspecified),-2.1,7.6
CCCN1C(=O)S/C(=C/c2cn(CC(=O)N3CCOCC3)c3ccccc23)C1=O,-2.4,19.0
CC1(C(=O)NCc2ccc(F)cc2)CCCN(S(=O)(=O)c2ccccc2Cl)C1 (stereo unspecified),1.5,1.0
Cc1cccc(C2=NN(c3ccc(Br)cc3)[C@@H](C(=O)N3CCOC3=O)[C@@H]2c2ccc(Cl)cc2)c1,-4.4,79.7*
CCC1CCCCN1C(=O)c1c(C)oc2ccn(Cc3ccccc3F)c(=O)c12 (stereo unspecified),1.6,67.7*
c1ccc(-c2nc(-c3ccc4c(c3)sc3ccccc34)c(-c3ccccc3)[nH]2)cc1,.,54.9*
O=C1NC(=Nc2ccccc2)S/C1=C/c1cc(I)ccc1O,-5.5,52.0*
COc1cccc2cc(C#N)c(=N)oc12,12.4,.
Clc1ccc(CN2CCCN(Cc3ccc(Cl)cc3)C2c2cccnc2)cc1,1.8,.
SMILES,Pf apPOL block,mHTT CaM bind
CSc1nc2c(c(=O)n1-c1ccc(Br)cc1)SCC2,1.9,5.0
CS(=O)(=O)N1N=C(c2ccccc2)CC1c1cc2cc3c(cc2nc1Cl)OCO3 (stereo unspecified),-9.9,8.0
Cc1cccc(NC(NC(=O)N(C)C)C(Cl)(Cl)Cl)c1 (stereo unspecified),-2.8,5.0
COCCNC(=O)C1Cc2ccccc2N2CCN(c3ccccc3F)CC12 (stereo unspecified),0.2,5.0
CC(C)(C)C1CCC2(CC1)NC(=O)N(CC(N)=O)C2=O (stereo unspecified),-2.5,-0.4
O=C(C=Cc1ccc2c(c1)OCO2)NC1CCCC(O)C1 (stereo unspecified),-7.7,-2.6
O=C(CN1C(=O)/C(=C/c2ccc(C(F)(F)F)cc2)Sc2ccccc21)NCc1ccccn1,-7.8,32.0
COc1ccc(C2=NN(C(=O)CN3CCOCC3)C(c3cccc(OC)c3OC)C2)cc1 (stereo unspecified),-3.0,5.7
COc1ccccc1CNS(=O)(=O)c1ccc(C)c([N+](=O)[O-])c1,-0.6,-0.9
N#CCC(=O)N1CCN(C(c2ccccc2)c2ccccc2)CC1,3.7,1.3
COCCn1cc2c3c(cccc31)CN(C(=O)NCc1ccc(OC)cc1)CC2,2.1,8.7
O=c1cc(CSc2nc(NCc3ccccc3)c3ccccc3n2)nc2ccccn12,-8.1,13.0
N#Cc1cc2c(N)c(C(=O)c3ccc(Cl)cc3)sc2nc1N,-10.7,11.0
CCC(=O)Oc1cccc(N2C(=O)C3CCCCC3C2=O)c1 (stereo unspecified),0.7,-1.5
CN(C(=O)c1nn2c(c1Cl)NC(c1cccs1)CC2C(F)(F)F)C1CCCCC1 (stereo unspecified),3.7,77.0*
Oc1ccc2ccccc2c1CN1CCCCC1,-0.6,.
